The experiment can be described thus: NCI Yeast Anticancer Drug Screen. Data for the wt2 strain (AID 169).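 Note: 0% = growth of vehicle-treated yeast cultures.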 To be noted: S. cerevisiae wt2 strain growth inhibition, stronger effect = higher value. The method, then: Growth inhibition of yeast strains with defined genetic alterations is measured as a screen for potential anti-cancer activity. Selected strains with alterations in DNA damage repair or cell cycle control were exposed to compounds and growth inhibition was measured relative to vehicle treated controls. The strain used in this assay is wt2

The record followed here is PubChem BioAssay (NCI).

Structures are written as SMILES. The panel holds about 79,000 compounds, 15% with a hit somewhere; the sample as a whole holds those more often. A number with no mark means an inactive call. Active and inactive are the calls of the source. Cut-off read from the data, not from the text of the source: active = growth inhibition above about 70%; inactive = the rest.

`CCC(C)COC(=O)Nc1cccc(Cl)c1` (stereo not given): the growth inhibition is, setting by setting: (at 1.2 µM) -2%; (at 3.7 µM) -2%; (at 11.0 µM) -2%; (at 33.0 µM) 82% (active); (at 100.0 µM) 99% (active).
On to `CCCCCCC1OCC(O)C(OCCCC)O1` (stereo not given), for which the growth inhibition reads like this: (at 1.2 µM) -4%; (at 3.7 µM) -5%; (at 11.0 µM) -6%; (at 33.0 µM) -7%; (at 100.0 µM) -7%.
Turning to `CC1CN(/N=C\c2ccc([N+](=O)[O-])o2)C(=O)O1` (stereo not given), the growth inhibition runs as follows: (at 1.2 µM) -3%; (at 3.7 µM) 6%; (at 11.0 µM) -3%; (at 33.0 µM) -1%; (at 100.0 µM) 18%.
For `OC1(C#CI)CCCCC1`, the growth inhibition by setting is: (at 1.2 µM) -7%; (at 3.7 µM) 28%; (at 11.0 µM) 98% (active); (at 33.0 µM) 99% (active); (at 100.0 µM) 100% (active).
`Cc1c2cc[n+](CCO)cc2c(C)c2c1[nH]c1ccc(O)cc12`: the growth inhibition was -8% (at 1.2 µM); -6% (at 3.7 µM); -4% (at 11.0 µM); -9% (at 33.0 µM); -10% (at 100.0 µM).
For `CC(=O)O[C@H]1CC[C@@]2(C)C(=CC[C@@H]3C2CC[C@]2(C)C(=O)NC(=O)CC32)C1` (stereo not given in full), the growth inhibition runs as follows: (at 1.2 µM) 8%; (at 3.7 µM) 19%; (at 11.0 µM) 46%; (at 33.0 µM) 73% (active); (at 100.0 µM) 71% (active).
In the case of `S=C(NCc1ccccn1)N/N=C/c1ccccn1`, the growth inhibition was 97% (active) (at 1.2 µM); 98% (active) (at 3.7 µM); 98% (active) (at 11.0 µM); 99% (active) (at 33.0 µM); 99% (active) (at 100.0 µM).
As to `N#[N+]c1c([O-])c2ccccc2c2ccccc12`, the growth inhibition by setting is: (at 1.2 µM) 2%; (at 3.7 µM) 5%; (at 11.0 µM) 12%; (at 33.0 µM) 60%; (at 100.0 µM) 98% (active).
